Measured values: article PMC7862700, “An all-to-all approach to the identification of sequence-specific readers for epigenetic DNA modifications on cytosine”

Assays:
Experiment in all cases: DAPPL (digital affinity profiling via proximity ligation, sequencing); 10 mM Tris-HCl pH 7.5, 50 mM NaCl, 1 mM DTT, 4% glycerol, room temperature, 30 min; GST-TFs on glutathione beads, 16-mer random dsDNA library, 0.1% formaldehyde crosslink after washing; high values mean tight binding
Details in all cases: protein: recombinant; tags: N-terminal GST; dsDNA, one strand shown
[1] = biological target: T1, ERF (Homo sapiens, UniProt P50548 1-548)
T1 sequence: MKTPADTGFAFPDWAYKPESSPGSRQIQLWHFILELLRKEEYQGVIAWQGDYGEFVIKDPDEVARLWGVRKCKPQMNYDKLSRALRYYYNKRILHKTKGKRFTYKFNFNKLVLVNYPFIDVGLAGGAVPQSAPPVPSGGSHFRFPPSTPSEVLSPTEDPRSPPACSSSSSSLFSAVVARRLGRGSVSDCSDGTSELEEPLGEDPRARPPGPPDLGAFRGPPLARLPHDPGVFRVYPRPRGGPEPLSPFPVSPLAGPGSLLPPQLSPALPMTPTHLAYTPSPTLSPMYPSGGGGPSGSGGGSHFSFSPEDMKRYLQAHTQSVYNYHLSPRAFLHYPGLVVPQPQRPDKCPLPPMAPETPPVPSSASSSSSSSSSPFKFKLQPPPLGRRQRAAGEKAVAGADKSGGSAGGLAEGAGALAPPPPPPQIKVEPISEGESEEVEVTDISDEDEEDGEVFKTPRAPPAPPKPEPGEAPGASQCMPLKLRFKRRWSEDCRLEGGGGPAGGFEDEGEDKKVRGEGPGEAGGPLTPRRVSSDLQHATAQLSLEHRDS
Outline: (§1)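 Each value of binding signal is a hexamer's read frequency for a factor divided by the same hexamer's frequency in the tag-only sample. Barcoded, bead-captured GST fusions of human transcription factors made in yeast were pooled with that sample and incubated with 200 nmole of a random double-stranded 16-mer DNA library in Tris/NaCl/DTT/glycerol buffer at room temperature for 30 min. Washing, 0.1% formaldehyde crosslinking, proximity ligation, PCR and Illumina NextSeq500 sequencing followed.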

[2] = biological target: T2, ETV3L (Homo sapiens, UniProt Q6ZN32 1-361)
T2 sequence: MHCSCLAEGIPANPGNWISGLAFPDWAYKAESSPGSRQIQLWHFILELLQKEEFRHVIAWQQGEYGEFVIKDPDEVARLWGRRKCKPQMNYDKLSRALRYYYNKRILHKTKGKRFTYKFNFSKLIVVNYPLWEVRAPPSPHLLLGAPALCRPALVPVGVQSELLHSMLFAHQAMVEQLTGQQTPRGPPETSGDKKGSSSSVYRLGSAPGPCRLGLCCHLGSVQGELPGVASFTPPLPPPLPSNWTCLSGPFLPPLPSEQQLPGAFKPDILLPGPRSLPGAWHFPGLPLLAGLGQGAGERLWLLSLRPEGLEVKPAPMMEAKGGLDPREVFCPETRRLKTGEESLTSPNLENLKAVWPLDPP
Outline: as §1

[3] = biological target: T3, ETS2 (Homo sapiens, UniProt P15036 1-469)
T3 sequence: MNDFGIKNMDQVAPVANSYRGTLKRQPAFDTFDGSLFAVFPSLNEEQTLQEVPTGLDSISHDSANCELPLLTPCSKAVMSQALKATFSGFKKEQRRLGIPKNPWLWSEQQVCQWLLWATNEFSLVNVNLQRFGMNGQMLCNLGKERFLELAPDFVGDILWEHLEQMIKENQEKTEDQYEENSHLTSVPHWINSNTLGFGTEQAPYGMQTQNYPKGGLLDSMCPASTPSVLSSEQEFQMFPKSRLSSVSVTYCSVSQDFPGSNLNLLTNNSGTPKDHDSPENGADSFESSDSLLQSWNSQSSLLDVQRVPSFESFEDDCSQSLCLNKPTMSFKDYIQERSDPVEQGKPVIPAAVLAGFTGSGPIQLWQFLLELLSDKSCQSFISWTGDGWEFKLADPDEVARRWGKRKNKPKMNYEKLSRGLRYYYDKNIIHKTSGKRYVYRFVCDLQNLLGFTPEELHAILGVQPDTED
Outline: as §1

[4] = biological target: T4, SPDEF (Homo sapiens, UniProt O95238 1-335)
T4 sequence: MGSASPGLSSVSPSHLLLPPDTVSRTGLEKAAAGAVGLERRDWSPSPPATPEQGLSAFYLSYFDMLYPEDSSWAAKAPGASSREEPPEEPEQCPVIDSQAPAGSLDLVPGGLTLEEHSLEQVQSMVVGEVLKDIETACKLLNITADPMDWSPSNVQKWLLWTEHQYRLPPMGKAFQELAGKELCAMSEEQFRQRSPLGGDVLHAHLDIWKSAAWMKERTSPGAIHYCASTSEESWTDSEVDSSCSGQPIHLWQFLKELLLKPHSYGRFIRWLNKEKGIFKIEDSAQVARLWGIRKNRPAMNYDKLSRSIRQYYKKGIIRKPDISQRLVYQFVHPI
Outline: as §1

[5] = biological target: T5, ETV7 (Homo sapiens, UniProt Q9Y603 1-341)
T5 sequence: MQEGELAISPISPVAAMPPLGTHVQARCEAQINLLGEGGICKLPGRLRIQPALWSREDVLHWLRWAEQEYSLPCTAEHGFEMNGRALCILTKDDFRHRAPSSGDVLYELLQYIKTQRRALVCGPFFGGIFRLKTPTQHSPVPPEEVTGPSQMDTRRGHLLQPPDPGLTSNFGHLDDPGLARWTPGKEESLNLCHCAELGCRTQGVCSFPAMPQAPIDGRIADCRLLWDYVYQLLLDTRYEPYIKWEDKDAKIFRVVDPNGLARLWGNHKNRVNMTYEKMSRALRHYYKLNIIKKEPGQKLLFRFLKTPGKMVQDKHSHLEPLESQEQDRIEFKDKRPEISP
Outline: as §1

[6] = biological target: T6, ELF5 (Homo sapiens, UniProt Q9UKW6-2 1-255)
T6 sequence: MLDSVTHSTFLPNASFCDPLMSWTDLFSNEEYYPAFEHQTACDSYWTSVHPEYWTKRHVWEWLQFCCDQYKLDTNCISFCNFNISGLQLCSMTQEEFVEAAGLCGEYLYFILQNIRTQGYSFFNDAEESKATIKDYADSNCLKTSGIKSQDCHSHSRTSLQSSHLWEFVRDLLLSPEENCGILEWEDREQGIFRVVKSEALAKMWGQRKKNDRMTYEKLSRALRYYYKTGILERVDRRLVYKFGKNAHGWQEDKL
Outline: as §1

[7] = biological target: T7, ETV3 (Homo sapiens, UniProt P41162-2 1-143)
T7 sequence: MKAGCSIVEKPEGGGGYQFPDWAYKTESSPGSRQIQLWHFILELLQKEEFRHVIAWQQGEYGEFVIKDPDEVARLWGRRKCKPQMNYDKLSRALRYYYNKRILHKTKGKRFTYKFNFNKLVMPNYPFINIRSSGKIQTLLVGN
Outline: as §1

[8] = biological target: ETV6 (Homo sapiens, UniProt P41212 1-452)
ETV6, sequence (P41212 whole entry): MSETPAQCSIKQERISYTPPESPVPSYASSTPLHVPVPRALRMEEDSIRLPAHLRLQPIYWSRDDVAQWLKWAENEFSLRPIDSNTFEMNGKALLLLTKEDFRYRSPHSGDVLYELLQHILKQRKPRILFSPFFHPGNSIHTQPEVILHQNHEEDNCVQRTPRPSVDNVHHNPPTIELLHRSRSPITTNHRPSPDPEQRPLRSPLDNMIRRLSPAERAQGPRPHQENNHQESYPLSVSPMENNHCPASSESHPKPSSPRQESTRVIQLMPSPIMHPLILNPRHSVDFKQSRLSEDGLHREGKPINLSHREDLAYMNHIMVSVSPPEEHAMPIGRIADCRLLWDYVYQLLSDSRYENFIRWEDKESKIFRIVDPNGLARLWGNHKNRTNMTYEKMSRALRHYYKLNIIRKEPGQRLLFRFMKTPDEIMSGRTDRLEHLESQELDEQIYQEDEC
Outline: as §1

TCTGAA
binding signal [1]: 1.27 fold enrichment (6-mer frequency, TF over GST control)
binding signal [2]: 1.15 fold enrichment (6-mer frequency, TF over GST control)
binding signal [3]: 1.27 fold enrichment (6-mer frequency, TF over GST control)
binding signal [4]: 1.23 fold enrichment (6-mer frequency, TF over GST control)
binding signal [5]: 1.07 fold enrichment (6-mer frequency, TF over GST control)
binding signal [6]: 1.07 fold enrichment (6-mer frequency, TF over GST control)
binding signal [7]: 1.09 fold enrichment (6-mer frequency, TF over GST control)
binding signal [8]: 1.16 fold enrichment (6-mer frequency, TF over GST control)

CCTCAG
binding signal [1]: 1.35 fold enrichment (6-mer frequency, TF over GST control)
binding signal [2]: 1.27 fold enrichment (6-mer frequency, TF over GST control)
binding signal [3]: 1.25 fold enrichment (6-mer frequency, TF over GST control)
binding signal [4]: 1.1 fold enrichment (6-mer frequency, TF over GST control)
binding signal [5]: 1.1 fold enrichment (6-mer frequency, TF over GST control)
binding signal [6]: 1.14 fold enrichment (6-mer frequency, TF over GST control)
binding signal [7]: 1.17 fold enrichment (6-mer frequency, TF over GST control)
binding signal [8]: 1.15 fold enrichment (6-mer frequency, TF over GST control)

ATGTTT
binding signal [1]: 1.46 fold enrichment (6-mer frequency, TF over GST control)
binding signal [2]: 1.48 fold enrichment (6-mer frequency, TF over GST control)
binding signal [3]: 1.29 fold enrichment (6-mer frequency, TF over GST control)
binding signal [4]: 1.37 fold enrichment (6-mer frequency, TF over GST control)
binding signal [5]: 1.46 fold enrichment (6-mer frequency, TF over GST control)
binding signal [6]: 1.47 fold enrichment (6-mer frequency, TF over GST control)
binding signal [7]: 1.47 fold enrichment (6-mer frequency, TF over GST control)
binding signal [8]: 1.47 fold enrichment (6-mer frequency, TF over GST control)

CTACTG
binding signal [1]: 1.4 fold enrichment (6-mer frequency, TF over GST control)
binding signal [2]: 1.37 fold enrichment (6-mer frequency, TF over GST control)
binding signal [3]: 1.34 fold enrichment (6-mer frequency, TF over GST control)
binding signal [4]: 1.21 fold enrichment (6-mer frequency, TF over GST control)
binding signal [5]: 1.26 fold enrichment (6-mer frequency, TF over GST control)
binding signal [6]: 1.32 fold enrichment (6-mer frequency, TF over GST control)
binding signal [7]: 1.16 fold enrichment (6-mer frequency, TF over GST control)
binding signal [8]: 1.24 fold enrichment (6-mer frequency, TF over GST control)

TTTGCC
binding signal [1]: 1.31 fold enrichment (6-mer frequency, TF over GST control)
binding signal [2]: 1.2 fold enrichment (6-mer frequency, TF over GST control)
binding signal [3]: 1.32 fold enrichment (6-mer frequency, TF over GST control)
binding signal [4]: 1.21 fold enrichment (6-mer frequency, TF over GST control)
binding signal [5]: 1.26 fold enrichment (6-mer frequency, TF over GST control)
binding signal [6]: 1.2 fold enrichment (6-mer frequency, TF over GST control)
binding signal [7]: 1.32 fold enrichment (6-mer frequency, TF over GST control)
binding signal [8]: 1.11 fold enrichment (6-mer frequency, TF over GST control)

CTCGTC
binding signal [1]: 1.4 fold enrichment (6-mer frequency, TF over GST control)
binding signal [2]: 1.24 fold enrichment (6-mer frequency, TF over GST control)
binding signal [3]: 1.46 fold enrichment (6-mer frequency, TF over GST control)
binding signal [4]: 1.35 fold enrichment (6-mer frequency, TF over GST control)
binding signal [5]: 1.46 fold enrichment (6-mer frequency, TF over GST control)
binding signal [6]: 1.32 fold enrichment (6-mer frequency, TF over GST control)
binding signal [7]: 1.34 fold enrichment (6-mer frequency, TF over GST control)
binding signal [8]: 1.46 fold enrichment (6-mer frequency, TF over GST control)

CGACTC
binding signal [1]: 1.59 fold enrichment (6-mer frequency, TF over GST control)
binding signal [2]: 1.36 fold enrichment (6-mer frequency, TF over GST control)
binding signal [3]: 1.38 fold enrichment (6-mer frequency, TF over GST control)
binding signal [4]: 1.29 fold enrichment (6-mer frequency, TF over GST control)
binding signal [5]: 1.29 fold enrichment (6-mer frequency, TF over GST control)
binding signal [6]: 1.33 fold enrichment (6-mer frequency, TF over GST control)
binding signal [7]: 1.29 fold enrichment (6-mer frequency, TF over GST control)
binding signal [8]: 1.38 fold enrichment (6-mer frequency, TF over GST control)
